NFkB transloc pot – enhances IL-1B driven NFkB nuclear translocation; HUVEC IL-1B NFkB p65 nuclear translocation imaging; activation, % at 2 µM; 94,000 tested, 0.3% active; AID 819;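 active = activation above 40%, about the mean plus 3 SD, also judged a hit on visual image review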;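 also: percent activation is computed from the nuclear over cytoplasmic p65 intensity ratio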
IL1B NFkB inh – blocks IL-1B driven NFkB nuclear translocation in HUVEC cells. HUVEC IL-1B NFkB p65 nuclear translocation imaging. inhibition, % at 2 µM. 94,000 tested, 0.43% active. AID 796;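 active = inhibition above about 30% together with a positive call from visual inspection of the well image, limit read from the data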;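 also: nuclear over cytoplasmic p65 intensity ratio measured by imaging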
Measles CPE – protection of cells from measles virus | Measles virus-infected cells, CPE protection, absorbance | protection (pct of control), % at 4 µM | 140,000 tested, 1.5% active | AID 841; in the data active = protection mostly above about 24%, no sharp cut-off; inactive = mostly below about 26%
IL1B cytotox – HUVEC cytotoxicity counter-screen, IL-1B stimulated. AID 845. cell count reduction, % at 2 µM. 94,000 tested, 0.41% active. HUVEC cell count loss, Hoechst imaging;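 active = cell count reduction more than 3 SD above the screen-wide mean, cut at about 70% in these data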
Each line names hits and unclear results; the compound was inactive in the other large screens. Rows were chosen to be rich in hits. Some 2.1% of all compounds tested hit in one or more screens of this group.

Cc1nc2ccccc2nc(C)c1=NO	none
O=C(CSc1nnc(CNc2cccc(C(F)(F)F)c2)n1Cc1ccco1)NCc1ccco1	NFkB transloc pot 68.8
Cc1ccc(-n2c(N)c(-c3nc4ccccc4n3C)sc2=S)cc1	none
COc1cccc(-c2nnc(SCC(=O)Nc3ccc(S(N)(=O)=O)cc3)n2C)c1	none
Cc1cc(C)n2nc(-c3ccc(F)cc3)nc2n1	Measles CPE 23.4
CC(C)CC(c1nnnn1Cc1ccccc1)N1CCN(C(=O)c2ccco2)CC1 (stereo not given)	none
CCCCN1C(=O)C(O)(CC(=O)c2c(C)n[nH]c2C)c2cc(Br)ccc21 (stereo not given)	Measles CPE 73.0
S=C(Nc1ccc2nsnc2c1)NC1CCCCC1	Measles CPE 30 (no result: NFkB transloc pot, IL1B NFkB inh, IL1B cytotox)
Cc1ccc2nc(-c3ccccc3Cl)cc(C(=O)Nc3cc(C)on3)c2c1	none (no result: NFkB transloc pot, IL1B NFkB inh, IL1B cytotox)
CCCC(=O)OCCn1c(Br)nc2c1c(=O)[nH]c(=O)n2C	Measles CPE 35
CCOc1ccccc1C1CC(=O)NC(SCC(=O)Nc2nccs2)=C1C#N (stereo not given)	none
O=C(NO)c1ccc(C(=O)N(C2CCCCC2)C2CCCCC2)cc1	NFkB transloc pot 44
N#Cc1c(N)nc2c(c1-c1ccncc1)CCCCC2	none
COc1ccccc1OC1=NS(=O)(=O)c2ccccc21	none
CCc1nnc(NC(=O)CSc2nnc(-c3cccnc3)n2CCc2ccccc2)s1	NFkB transloc pot 42.7
COc1ccc(NC(=O)CCn2nnc(-c3ccc(C)cc3)n2)cc1OC	Measles CPE 55
CCCCNC(=O)CCn1nc(-c2ccccc2)ccc1=O	NFkB transloc pot 53, Measles CPE 49
COc1ccc(C(=O)Nc2ccc(S(=O)(=O)Nc3nccc(C)n3)cc2)cc1OC	none
Cc1cc(C)c(S(=O)(=O)/N=C2\C=CC(=O)C(Cl)=C2)c(C)c1	IL1B NFkB inh 31
O=C(Nc1nnc(C23CC4CC(CC(C4)C2)C3)s1)c1ccc(N2C(=O)CCC2=O)cc1	none
CC(C)Nc1nc(NC(C)C)nc(N(C)n2cnnc2)n1	none
Oc1ccccc1C=Nc1ccccc1-c1nc2ccccc2[nH]1	Measles CPE 57.7 (no result: NFkB transloc pot, IL1B NFkB inh, IL1B cytotox)
COc1ccc(NC(=O)c2cc(OC)c(OC)c(OC)c2)cn1	IL1B NFkB inh 48
CCC1c2ccc(C)n2CCN1C(=O)Nc1ccccc1C(=O)OC (stereo not given)	IL1B cytotox 92.0
Cc1ccc2cc(CCNC(=O)c3ccc4c(c3)OCO4)c(=O)[nH]c2c1C	none
CC(=O)Nc1c(C(=O)N2CCN(c3ncccn3)CC2)cnn1-c1ccccc1Cl	NFkB transloc pot 40.0 (no result: Measles CPE)
COC(=O)Oc1ccc(/C=N/NC(=O)CSCc2ccccc2Br)cc1OC	none
Cn1c(SCC(=O)N2CCOCC2)nc2sc3c(c2c1=O)CCCC3	Measles CPE 38
CCOC(=O)C1=C(C)N(CCO)C(=O)NC1c1ccccc1 (stereo not given)	none (no result: NFkB transloc pot, IL1B NFkB inh, IL1B cytotox)
O=S1(=O)CCC(NC(=S)Nc2ccc(Cl)cc2)C1 (stereo not given)	none (no result: NFkB transloc pot, IL1B NFkB inh, IL1B cytotox)
O=C1CN(C(=O)c2ccco2)C(c2ccccc2)c2cc(Cl)ccc2N1 (stereo not given)	none
Cc1cc(C)n(CC(O)COc2ccccc2[N+](=O)[O-])n1 (stereo not given)	none (no result: NFkB transloc pot, IL1B NFkB inh, IL1B cytotox)
O=C(c1ccc(CN2CCOCC2)cc1)N1CCN(c2cccc(Cl)c2)CC1	none
Cc1cnc(C(=O)OCC(=O)N(C(C)C)C(C)C)cn1	none
C=CCn1c2ccccc2c2nnc(SCC(=O)NC(C(=O)OC)C(C)C)nc21 (stereo not given)	IL1B cytotox 89
Cc1ccc(NC(=O)CSCC(N)=O)cc1C	Measles CPE 39.8
CC(CC(=O)Nc1ccc(C(N)=O)cc1)c1ccccc1 (stereo not given)	Measles CPE 29 (no result: NFkB transloc pot, IL1B NFkB inh, IL1B cytotox)
Cc1cccc(-c2nnc(N)s2)c1	Measles CPE 36
CC(C)NC(=S)NCc1cccnc1	Measles CPE 50.7 (no result: NFkB transloc pot, IL1B NFkB inh, IL1B cytotox)
Cc1ccc(S(=O)(=O)N2CCCC2C(=O)Oc2ccccc2)cc1 (stereo not given)	none
Cc1cc(C)cc(OCC(=O)Nc2cccc(C(=O)O)c2)c1	Measles CPE 89.4
CC1CCN(c2cc(C#N)c(C#N)cc2[N+](=O)[O-])CC1	none
Cc1ccc(CN2C3=NCCCN3c3ccccc32)cc1	none
Cc1ccc(-c2nn3c(C)nnc3s2)cc1NC(=O)C(C)C	NFkB transloc pot 42
CC(/C=N\NC(=O)c1cccnc1)c1ccccc1 (stereo not given)	none (no result: Measles CPE)
O=C1NCCN1Cc1ccc(F)cc1	Measles CPE 36
O=C(/C=C/c1cccs1)c1ccc(Br)cc1	NFkB transloc pot 107
CCOc1ccc(OCc2ccc(C(=O)OCc3ccccn3)o2)cc1	none (no result: NFkB transloc pot, IL1B NFkB inh, IL1B cytotox)
C=CCC(CC=C)(NC(=O)c1cccc(C)c1)c1ccccc1	none (no result: NFkB transloc pot, IL1B NFkB inh, IL1B cytotox)
